This passage reports Kinases covered results from article PMC7826789 (International Journal of Molecular Sciences, 2021).

Each structure is given as a SMILES string.

For `COc1cc2ncn(-c3cc(O[C@H](C)c4ccccc4Cl)c(C(N)=O)s3)c2cc1OC` [GSK237701A], the Kinases covered result in the experiment on PDGFRB is reported as “PDGFRB”. On to `COc1ncc(-c2cc(-c3ncc(CN4C[C@@H](C)O[C@@H](C)C4)o3)c3cn[nH]c3c2)cc1NS(C)(=O)=O` [GSK2292767], for which the Kinases covered result in the experiment on PIK3CD is “PIK3CD”.

For the compound `CC[C@@H]1CO[C@H](C(=O)Nc2ccccc2)CN1c1cc(-c2ccc3c(N)n[nH]c3c2)nc(NC)n1` [GSK2376236], the Kinases covered entry in the experiment on PDPK1 is listed as “PDPK1”.

`CC(C)N1CCN(Cc2cnc(-c3cc(-c4cccc5[nH]ccc45)cc4[nH]ncc34)o2)CC1` [GSK2269557]: the Kinases covered result in the experiment with PIK3CD was “PIK3CD”. Consider `CNS(=O)(=O)c1ccc(N(C)C)c(Nc2ncnc3cc(OC)c(OC)cc23)c1` [GSK114], for which, in the experiment with PDGFRB, the Kinases covered entry was “PDGFRB”. Consider `Cc1c(Cn2ccn3c(=O)nc(N4CCOCC4)cc23)cccc1C(F)(F)F` [GSK2336394], for which, in the experiment on PIK3CB, the Kinases covered entry is “PIK3CB”. For the compound `FC1=CC(C3=NC2=CC(OC)=C(OC)C=C2C(N[C@H]4[C@H]([C@](C)(O)C)CNC4)=N3)=C(O)C=C1.Cl.Cl` [CCT241533], the Kinases covered entry with PHK was “PHK”.

As to `CC(C)C(=O)N[C@@H]1CCN(C(=O)Nc2nc3c(s2)-c2nc(-c4ccccc4Cl)ncc2CC3)C1` [BI00047804], the Kinases covered entry in the experiment with PIK3CG is “PIK3CG”. As for `CN(C)C(=O)/C(C#N)=C/c1ccc(-c2nc3cnc4[nH]ccc4c3n2C2CCCCC2)o1` [FM-381], in the experiment with PIK3C2G, the Kinases covered entry is “PIK3C2G”.

On to `Cn1ccc2ncnc(Oc3ccc(NC(=O)Nc4ccccc4)cc3)c21` [TPKI-69], for which, in the experiment with PDGFRB, the Kinases covered entry is recorded as “PDGFRB”.
